# The campaign covered roughly 360,000 compounds. About 5,000 (1.4%) were called active. Many of the other results were omitted from the sample, so actives are more common in it than they were. Unmarked numbers belong to inactive results.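 The calls were made as follows: active = inhibition of 50% or more, scaled per plate between neutral and stimulator controls; inactive = the rest.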
# Assay: mitochondrial permeability transition pore inhibitors, primary screen, biochemical, isolated mouse mitochondria, absorbance (AID 602449);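 also: 0% = DMSO wells given calcium and 100% = 1 mM EGTA wells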
# Conditions: Ca2+ swelling absorbance, 30 min, at 10 µM, stronger effect = higher value
row,SMILES,inhibition
1,COc1ccc(NS(=O)(=O)c2cc(NC(=O)COc3ccccc3F)ccc2OC)cc1,0.8%
2,CC(=O)Nc1ccc(C(=O)CSc2nc3ccc(C)cc3[nH]2)cc1,-1.5%
3,Cc1ccnc(NC(=O)CCC(=O)N(CC(=O)NCc2ccccc2)Cc2ccco2)c1,-0.3%
4,Cc1ccc(OC(=O)c2c(C)nn(-c3ccccc3)c2C)cc1,-0.9%
5,Cc1c(NC(=S)Nc2ccccc2)c(=O)n(-c2ccccc2)n1C,0.8%
6,COc1ccc(C(=O)c2c(C)oc3cc([N+](=O)[O-])c(O)c([N+](=O)[O-])c23)cc1,3.3%
7,COc1ccc([N+](=O)[O-])cc1NCC(=O)c1ccc(C)cc1,0.6%
8,CNS(=O)(=O)c1ccc(NC(=O)Nc2ccc3c(c2)OCO3)cc1,0.6%
9,CCCc1cc(=O)[nH]c(SCC(=O)Nc2sc3c(c2C#N)CCCC3)n1,4%
10,Cn1c(=O)c(C(=O)Nc2ncccn2)c(O)c2ccccc21,-1.3%
11,CCCN(C(=O)c1nc2nccc(C)n2n1)c1c(N)n(Cc2ccccc2)c(=O)[nH]c1=O,-2.3%
12,CCn1c(NC(=O)c2ccccc2)c(-c2cccs2)c(=O)c2ccccc21,1.4%
13,Cc1ccc2cc(CN(c3ccc(C)c(C)c3)S(C)(=O)=O)c(=O)[nH]c2c1,-0.6%
14,O=C(CSc1n[nH]c(-c2cccnc2)n1)Nc1ccc(Cl)cc1,1.2%
15,O=C(c1cc(-c2cccc(O)c2)on1)N1CCc2ccccc2C1,59.3% (active)
16,CCCc1nc2scc(-c3ccc(C)cc3)c2c(=O)n1N,89.9% (active)
17,CC(C)(c1ccccc1)c1ccc(OCCN2CCCC2)cc1,2%
18,OC[C@@H]1CN(Cc2ccc(-c3ccccc3)cc2)C[C@H](n2cnc3c(NC4CCCC4)ncnc32)O1,17.2%
19,COc1cc(OC)cc(C(=O)Nc2nnc(SCC(=O)NCC3CCCO3)s2)c1 (stereo unspecified),-0.7%
20,COc1cc(S(=O)(=O)Nc2ncn[nH]2)ccc1Cl,-1.7%
21,O=C(O)c1cc2c(cc1NC(=O)c1c(F)cccc1Cl)OCCCO2,-1.5%
22,CC(C)c1ccc(CC(=O)N2CCC2(C)C(=O)NS(=O)(=O)c2ccc(C(C)(C)C)cc2)cc1 (stereo unspecified),1.8%
23,CC(C(=O)Nc1ccc(O)c(C(=O)O)c1)N1C(=O)/C(=C/c2cccs2)SC1=S (stereo unspecified),-1.2%
24,COc1cc(NS(=O)(=O)c2ccc(NC(C)=O)cc2)cc(OC)c1,54% (active)

row,SMILES,inhibition
1,CN(c1cccc(NC(=O)c2ccc(CN3CCc4ccccc4C3)cc2)c1)S(C)(=O)=O,0%
2,O=C(COc1ccccc1Cl)N1N=C(c2cccs2)CC1c1ccco1 (stereo unspecified),-0.8%
3,Cn1c(Cc2cccc3ccccc23)nnc1SCC(=O)N1CCN(c2cccc(Cl)c2)CC1,-0.5%
4,COc1cc(NC(=O)Nc2ccc(C)cc2)cc([N+](=O)[O-])c1,104% (active)
5,CCOc1cc2[nH]c(=O)n(CCC(=O)NCc3ccc(OC)cc3)c(=O)c2cc1OCC,-0.2%
6,Cc1c(NC(=S)NCc2ccc(F)cc2)cccc1[N+](=O)[O-],96.5% (active)
7,Cc1ccc(NC(=O)CCNC(=O)c2ccc([N+](=O)[O-])cc2)cc1S(=O)(=O)N1CCOCC1,-1.6%
8,CCN(c1ccccc1)S(=O)(=O)c1ccc(NC(=O)C(C)(C)C)cc1,-1.2%
9,Cc1cccc(C(=O)Nc2ccc(Oc3cnccn3)cc2)c1,0.7%
10,CCOC(=O)c1c(NC(=O)CSc2cn(CC)c3ccccc23)sc2c1CCC2,59.8% (active)
11,CCOc1cc(-c2noc(CCCC(=O)NC3CCCCC3)n2)ccc1OC,0.3%
12,COc1cccc(C(O)c2nc3ccccc3n2C)c1 (stereo unspecified),-0.2%
13,O=C(Nc1ccc(Cl)cc1)Nc1nnc(/C=C/c2ccccc2)s1,89.9% (active)
14,COc1ccc(CNc2ncnc3ccccc23)cc1,70.5% (active)
15,O=C(CCl)Nc1ccc(Sc2ccc(NC(=O)CCl)cc2)cc1,6%
16,CC(Cc1cccs1)NC(=O)c1cccc(Cl)c1 (stereo unspecified),4.2%
17,COc1ccc(S(=O)(=O)N2CCN(CC(=O)NCC3(N4CCOCC4)CCCCC3)CC2)cc1,0.2%
18,COc1ccc(NC(C)=O)cc1NC(=O)CN1CCN(C2c3ccccc3-c3ccccc32)CC1,-1.5%
19,O=C(NC1CCN(Cc2ccccc2)CC1)c1ccc(Oc2cc(Cl)cc(Cl)c2)o1,10.6%
20,CCCC(C(=O)OCCN(CC)CC)(c1ccccc1)c1ccccc1,85.7% (active)
21,Cc1nc(SCC(=O)c2ccccc2)c([N+](=O)[O-])[nH]1,3.9%
22,COCCSc1nnc(NC(=O)c2cc(OC)c(OC)cc2[N+](=O)[O-])s1,-2.4%
23,Cc1ccc(CC(=O)Nc2ccc(S(=O)(=O)N3CCOCC3)cc2)cc1C,1%
24,c1ccc(-c2cn3c(n2)CCc2ccc4cccnc4c2-3)cc1,-2%

row,SMILES,inhibition
1,COC(=O)c1ccccc1Sc1c(/C=N/OCc2ccc(Cl)cc2)c(C(F)(F)F)nn1C,2.3%
2,C/C(=N/NC(=S)Nc1ccccc1)c1ccc2c(c1)OCO2,-0.4%
3,NS(=O)(=O)c1ccc(NC(=S)N2CCCC2)cc1,-0.2%
4,Cc1ccc(NC(=O)Nc2ccc3oc(C)nc3c2)cc1,-2.9%
5,Cc1nnc(SC(C(=O)Nc2cc(Cl)cc(Cl)c2)c2ccccc2)[nH]c1=O (stereo unspecified),86.4% (active)
6,O=C(CNC(=O)c1ccccc1Br)NNC(=O)c1cccs1,-3.3%
7,CCOC(=O)c1cc2cc(-c3c(C(=O)OCC)oc4cc(O)cc(O)c4c3=O)ccc2o1,50.9% (active)
8,O=C(Oc1ccccc1Cl)c1ccc(N2CCOCC2)c([N+](=O)[O-])c1,9.1%
9,COc1ccc(S(=O)(=O)N2CCOCC2)cc1NC(=O)Cc1c(F)cccc1Cl,-0.8%
10,O=C(CN(C(=O)CCC(=O)Nc1nccs1)c1ccc(F)cc1)NCc1ccc2c(c1)OCO2,-0.8%
11,Cc1cc(C(=O)COC(=O)C2CC2)c(C)n1-c1ccc(F)cc1,0.2%
12,CC(=O)Nc1nc2c(s1)C(=O)NCC(C)(C)C2,0%
13,CCCCC(=O)NNC(=S)NC(=O)C(c1ccccc1)c1ccccc1,69.1% (active)
14,O=S(=O)(Nc1ccccc1Br)c1cccs1,1.3%
15,Cc1cc(S(=O)(=O)N2CCOCC2)ccc1OCC(=O)Nc1cccc(C(F)(F)F)c1,-0.9%
16,Cc1cccc(-c2nc3ccc(C(=O)NCCN4CCN(C)CC4)cc3nc2-c2cccc(C)c2)c1,55.9% (active)
17,COc1cc(/C=N/N=C(\N)c2nonc2N)cc(OC)c1OC,-1.6%
18,N#Cc1cc([N+](=O)[O-])ccc1NC(=O)COC(=O)c1cnccn1,-1.8%
19,COc1ccc(C(N)c2csc(NC(=O)Nc3cccc(C(F)(F)F)c3)n2)cc1 (stereo unspecified),0.9%
20,COc1ccc(C)cc1Nc1n[n+](-c2ccccc2)c(-c2cccc(Cl)c2Cl)s1,1.4%
21,Cc1cc(C=O)c(C)n1-c1ccc(NC2CCCCC2)c([N+](=O)[O-])c1,80.6% (active)
22,O=C(CSc1nc2ccc([N+](=O)[O-])cc2[nH]1)c1ccc(Cl)cc1,104% (active)
23,Nc1nc(CSc2nnnn2-c2ccccc2)nc(Nc2ccccc2)n1,0%
24,Nc1[nH]c(C(=O)c2ccccc2)c(-c2ccc(Br)cc2)c1C(=O)NC1CC1,0.8%

row,SMILES,inhibition
1,COc1cc(C2C(N3C(=O)c4ccccc4C3=O)C(=O)N2c2ccc(C)c(C)c2)cc(OC)c1OC (stereo unspecified),3%
2,Cc1cc(N2CCCC2)ccc1NC(=O)COc1ccc(Cl)cc1,-0.2%
3,Cc1oc2c(F)c(F)c(F)c(F)c2c1S(=O)(=O)Nc1cccc(C(F)(F)F)c1,83.3% (active)
4,O=C(Nc1nsc(-c2ccccc2)n1)c1ccncc1,0.9%
5,O=C(NNC(=O)c1cccc(S(=O)(=O)Nc2ccc(Cl)cc2)c1)c1ccc(=O)[nH]c1,-1.3%
6,N#C/C(=C\c1cccnc1)C(=O)Nc1ccc(SC(F)F)cc1,7.2%
7,Cc1c(Cl)cccc1NC(=O)NCCCN1CCCC1=O,-0.1%
8,COc1cc(CNCc2ccc(OC)c3ccccc23)cc(OC)c1OC,90.9% (active)
9,Cc1c(NC(=O)c2coc(=O)c(Br)c2)c(=O)n(-c2ccccc2)n1C,0.9%
10,COCCCn1c(=O)/c(=C/c2ccccc2OC(C)C)s/c1=C(\C#N)C(=O)Nc1ccc(C(=O)O)cc1,0.6%
11,Cc1ccc(NC(=O)NNC(=O)c2sccc2-n2cccc2)cc1,1.7%
12,O=C(NCCN1C(=O)S/C(=C\c2cccnc2)C1=O)c1cccc(OC(F)F)c1,2.4%
13,O=C1[C@@H]2C(c3cccnc3)=NO[C@@H]2C(=O)N1c1ccc(Cl)cc1Cl,2.7%
14,CCC1=C(OC(=O)N(CC)CC)N2C(=O)OC(=NCCc3c[nH]c4ccccc34)[C@]2(C)[C@H]2C1=CC[C@H]1C(=O)N(CC)C(=O)[C@H]12,0%
15,S=C(NCCc1ccccc1)N1CCn2cccc2C1c1ccncc1 (stereo unspecified),-5.1%
16,O=C(Nc1ccc(Cl)cc1)c1csc([C@@H]2O[C@H](CO)[C@H](O)[C@H](O)[C@H]2O)n1,-4.4%
17,COC(=O)c1ccc(CNC(=O)C2CCC(=O)N(Cc3cccc(F)c3)C2)cc1 (stereo unspecified),-0.2%
18,COc1cc(SC)ccc1C(=O)Nc1nc(C)cs1,0.2%
19,O=C(COC(=O)c1ccc[nH]c1=O)Nc1ccc2c(c1)OC(F)(F)O2,3%
20,CC1CCN(C(=O)c2ccccc2NC(=O)Cc2ccccc2)CC1,2%
21,COc1ccc(/C=C/C(=O)Nc2ccc(C34CC5CC(CC(O)(C5)C3)C4)cc2)cc1OC,-0.1%
22,CC(C)(C)C(=O)NC(NC(=S)Nc1ccc(S(N)(=O)=O)cc1)C(Cl)(Cl)Cl (stereo unspecified),-2.5%
23,O=C(COC(=O)c1ccccc1NC(=O)c1ccco1)Nc1ccc2c(c1)OC(F)(F)O2,60.9% (active)
24,CN(C)CCNC(=O)c1cccc(-c2cnc3c(NC=O)cc(-c4cccc(C(F)(F)F)c4)cn23)c1,-2.1%
